The text below walks through data of publication PMC11006913.

What all share (assay): PBM; 200 nM protein, PBS
Conditions in all cases: dsDNA, one strand shown

In assay [1] the target is HESX1 (Homo sapiens, UniProt Q9UBX0 95-180, R165K).
The target of assay [2] is SHOX (Homo sapiens, UniProt O15266 103-189).
In assay [3] the target is ALX4 (Homo sapiens, UniProt Q9H161 200-286).
Assay [4] addresses PRRX1 (Homo sapiens, UniProt P54821 80-166, F113S).
Assay [5] has as its target ALX4 (Homo sapiens, UniProt Q9H161 200-286, Q225E).
Assay [6] addresses HESX1 (Homo sapiens, UniProt Q9UBX0 95-180).
The target in assay [7] is MSX2 (Homo sapiens, UniProt P35548 130-214, R199I).
Sequence of MSX2 (Homo sapiens, UniProt P35548 130-214, R199I) (P35548 130-214 R199I): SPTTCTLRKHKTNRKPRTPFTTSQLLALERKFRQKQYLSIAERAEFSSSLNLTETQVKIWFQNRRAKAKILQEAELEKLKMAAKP
The target of assay [8] is ALX1 (Homo sapiens, UniProt Q15699 118-204, L144V).
Sequence of ALX1 (Homo sapiens, UniProt Q15699 118-204, L144V) (Q15699 118-204 L144V): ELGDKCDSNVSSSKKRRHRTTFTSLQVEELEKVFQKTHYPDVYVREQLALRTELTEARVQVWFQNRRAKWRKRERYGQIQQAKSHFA
Assay [9] has as its target SHOX (Homo sapiens, UniProt O15266 103-189, R173C).
The target in assay [10] is ALX1 (Homo sapiens, UniProt Q15699 118-204, L144R).
Sequence of ALX1 (Homo sapiens, UniProt Q15699 118-204, L144R) (Q15699 118-204 L144R): as the sequence (Q15699 118-204 L144V) above, with V27R counted along it
For assay [11], the target named is PROP1 (Homo sapiens, UniProt O75360 56-141).
Sequence of PROP1 (Homo sapiens, UniProt O75360 56-141) (O75360 56-141): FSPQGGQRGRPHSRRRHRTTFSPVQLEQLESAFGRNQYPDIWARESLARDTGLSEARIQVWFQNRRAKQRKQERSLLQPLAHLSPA
Assay [12] deals with HESX1 (Homo sapiens, UniProt Q9UBX0 95-180, R109Q).
Sequence of HESX1 (Homo sapiens, UniProt Q9UBX0 95-180, R109Q) (Q9UBX0 95-180 R109Q): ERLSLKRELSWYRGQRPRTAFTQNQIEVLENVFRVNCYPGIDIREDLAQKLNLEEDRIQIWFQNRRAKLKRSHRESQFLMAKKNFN
In assay [13] the target is PROP1 (Homo sapiens, UniProt O75360 56-141, R99H).
Sequence of PROP1 (Homo sapiens, UniProt O75360 56-141, R99H) (O75360 56-141 R99H): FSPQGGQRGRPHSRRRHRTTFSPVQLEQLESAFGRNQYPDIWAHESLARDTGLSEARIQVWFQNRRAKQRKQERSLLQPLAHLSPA
A further assay deals with ALX3 (Homo sapiens, UniProt O95076 139-225, L168Q).
Sequence of ALX3 (O95076 139-225 L168Q): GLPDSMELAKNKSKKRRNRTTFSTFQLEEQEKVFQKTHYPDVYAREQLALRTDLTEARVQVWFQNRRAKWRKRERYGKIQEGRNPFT
The target in assay [14] is HESX1 (Homo sapiens, UniProt Q9UBX0 95-180, P111T).
Sequence of HESX1 (Homo sapiens, UniProt Q9UBX0 95-180, P111T) (Q9UBX0 95-180 P111T): as the sequence (Q9UBX0 95-180 R109Q) above, with Q15R, P17T counted along it
The target of assay [15] is PROP1 (Homo sapiens, UniProt O75360 56-141, F88S).
Sequence of PROP1 (Homo sapiens, UniProt O75360 56-141, F88S) (O75360 56-141 F88S): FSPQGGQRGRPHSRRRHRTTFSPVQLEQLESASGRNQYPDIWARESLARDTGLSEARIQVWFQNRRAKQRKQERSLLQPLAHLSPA
The target of assay [16] is MSX2 (Homo sapiens, UniProt P35548 130-214, F161Y).
Sequence of MSX2 (Homo sapiens, UniProt P35548 130-214, F161Y) (P35548 130-214 F161Y): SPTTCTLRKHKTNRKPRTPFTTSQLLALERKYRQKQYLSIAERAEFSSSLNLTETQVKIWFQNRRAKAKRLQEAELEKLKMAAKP
Assay [17] has as its target HESX1 (Homo sapiens, UniProt Q9UBX0 95-180, F115L).
The target of assay [18] is ALX1 (Homo sapiens, UniProt Q15699 118-204).
Sequence of ALX1 (Homo sapiens, UniProt Q15699 118-204) (Q15699 118-204): as the sequence (Q15699 118-204 L144V) above, with V27L counted along it
Assay [19] has as its target PRRX1 (Homo sapiens, UniProt P54821 80-166).

Sequence of HESX1 (Homo sapiens, UniProt Q9UBX0 95-180, F115L) (Q9UBX0 95-180 F115L): as the sequence (Q9UBX0 95-180 R109Q) above, with Q15R, F21L counted along it
Sequence of SHOX (Homo sapiens, UniProt O15266 103-189, R173C) (O15266 103-189 R173C): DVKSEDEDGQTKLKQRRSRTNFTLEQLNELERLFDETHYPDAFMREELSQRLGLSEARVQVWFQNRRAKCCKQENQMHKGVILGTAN
Sequence of SHOX (Homo sapiens, UniProt O15266 103-189) (O15266 103-189): as the sequence (O15266 103-189 R173C) above, with C71R counted along it
Sequence of PRRX1 (Homo sapiens, UniProt P54821 80-166) (P54821 80-166): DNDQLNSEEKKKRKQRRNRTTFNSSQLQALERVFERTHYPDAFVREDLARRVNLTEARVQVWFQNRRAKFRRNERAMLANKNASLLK
Sequence of PRRX1 (Homo sapiens, UniProt P54821 80-166, F113S) (P54821 80-166 F113S): as the sequence (P54821 80-166) above, with F34S counted along it
Sequence of ALX4 (Homo sapiens, UniProt Q9H161 200-286) (Q9H161 200-286): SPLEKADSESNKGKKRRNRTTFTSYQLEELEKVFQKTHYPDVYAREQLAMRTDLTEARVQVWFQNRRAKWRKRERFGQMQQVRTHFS
Sequence of HESX1 (Homo sapiens, UniProt Q9UBX0 95-180, R165K) (Q9UBX0 95-180 R165K): as the sequence (Q9UBX0 95-180 R109Q) above, with Q15R, R71K counted along it
Sequence of ALX4 (Homo sapiens, UniProt Q9H161 200-286, Q225E) (Q9H161 200-286 Q225E): as the sequence (Q9H161 200-286) above, with Q26E counted along it
Sequence of HESX1 (Homo sapiens, UniProt Q9UBX0 95-180) (Q9UBX0 95-180): as the sequence (Q9UBX0 95-180 R109Q) above, with Q15R counted along it

For the sequence AATTAAAT, the binding signal in the assay with HESX1 [1] was 11.5 upbm affinity estimate (log intensity, higher = more binding, comparable within an allelic series); with SHOX [2] it was 11.5 upbm affinity estimate (log intensity, higher = more binding, comparable within an allelic series); in the assay with ALX4 [3], 13.9 upbm affinity estimate (log intensity, higher = more binding, comparable within an allelic series); with PRRX1 [4], 11.3 upbm affinity estimate (log intensity, higher = more binding, comparable within an allelic series); with ALX4 [5], 13.1 upbm affinity estimate (log intensity, higher = more binding, comparable within an allelic series); in the assay with HESX1 [6], 11.6 upbm affinity estimate (log intensity, higher = more binding, comparable within an allelic series). Moreover, the binding signal in the assay with MSX2 [7] is 12.4 upbm affinity estimate (log intensity, higher = more binding, comparable within an allelic series); with ALX1 [8], 11.5 upbm affinity estimate (log intensity, higher = more binding, comparable within an allelic series); with SHOX [9] it was 9.35 upbm affinity estimate (log intensity, higher = more binding, comparable within an allelic series); in the assay with ALX1 [10], 11.3 upbm affinity estimate (log intensity, higher = more binding, comparable within an allelic series); with PROP1 [11] it was 11.6 upbm affinity estimate (log intensity, higher = more binding, comparable within an allelic series); with HESX1 [12] it was 8.88 upbm affinity estimate (log intensity, higher = more binding, comparable within an allelic series). Further, the binding signal was 11.4 upbm affinity estimate (log intensity, higher = more binding, comparable within an allelic series) in the assay with PROP1 [13]; 10.5 upbm affinity estimate (log intensity, higher = more binding, comparable within an allelic series) in the assay with ALX3; 10.3 upbm affinity estimate (log intensity, higher = more binding, comparable within an allelic series) with HESX1 [14]; 7.81 upbm affinity estimate (log intensity, higher = more binding, comparable within an allelic series) with PROP1 [15]; 13.1 upbm affinity estimate (log intensity, higher = more binding, comparable within an allelic series) with MSX2 [16]; 7.97 upbm affinity estimate (log intensity, higher = more binding, comparable within an allelic series) with HESX1 [17]. Also, the binding signal was 12.2 upbm affinity estimate (log intensity, higher = more binding, comparable within an allelic series) in the assay with ALX1 [18] and 13.4 upbm affinity estimate (log intensity, higher = more binding, comparable within an allelic series) with PRRX1 [19].
Regarding AATTAGAT, the binding signal with HESX1 [1] was 11.3 upbm affinity estimate (log intensity, higher = more binding, comparable within an allelic series); with SHOX [2] it was 11.6 upbm affinity estimate (log intensity, higher = more binding, comparable within an allelic series); with ALX4 [3], 13.7 upbm affinity estimate (log intensity, higher = more binding, comparable within an allelic series); with PRRX1 [4], 11.1 upbm affinity estimate (log intensity, higher = more binding, comparable within an allelic series); with ALX4 [5], 12.6 upbm affinity estimate (log intensity, higher = more binding, comparable within an allelic series); with HESX1 [6], 11.4 upbm affinity estimate (log intensity, higher = more binding, comparable within an allelic series). In addition, the binding signal was 11.6 upbm affinity estimate (log intensity, higher = more binding, comparable within an allelic series) with ALX1 [8]; 9.16 upbm affinity estimate (log intensity, higher = more binding, comparable within an allelic series) in the assay with SHOX [9]; 11.1 upbm affinity estimate (log intensity, higher = more binding, comparable within an allelic series) in the assay with ALX1 [10]; 11.5 upbm affinity estimate (log intensity, higher = more binding, comparable within an allelic series) in the assay with PROP1 [11]; 8.52 upbm affinity estimate (log intensity, higher = more binding, comparable within an allelic series) with HESX1 [12]; 10.9 upbm affinity estimate (log intensity, higher = more binding, comparable within an allelic series) in the assay with PROP1 [13]. Also, the binding signal is 10.2 upbm affinity estimate (log intensity, higher = more binding, comparable within an allelic series) in the assay with ALX3; 10.1 upbm affinity estimate (log intensity, higher = more binding, comparable within an allelic series) in the assay with HESX1 [14]; 7.72 upbm affinity estimate (log intensity, higher = more binding, comparable within an allelic series) with PROP1 [15]; 7.63 upbm affinity estimate (log intensity, higher = more binding, comparable within an allelic series) with HESX1 [17]; 12.2 upbm affinity estimate (log intensity, higher = more binding, comparable within an allelic series) in the assay with ALX1 [18]; 13.3 upbm affinity estimate (log intensity, higher = more binding, comparable within an allelic series) in the assay with PRRX1 [19].
GACAATTA: the binding signal is 11.7 upbm affinity estimate (log intensity, higher = more binding, comparable within an allelic series) with HESX1 [1]; 11.6 upbm affinity estimate (log intensity, higher = more binding, comparable within an allelic series) with SHOX [2]; 11 upbm affinity estimate (log intensity, higher = more binding, comparable within an allelic series) with PRRX1 [4]; 12 upbm affinity estimate (log intensity, higher = more binding, comparable within an allelic series) with HESX1 [6]; 12.7 upbm affinity estimate (log intensity, higher = more binding, comparable within an allelic series) with MSX2 [7]; 9.21 upbm affinity estimate (log intensity, higher = more binding, comparable within an allelic series) with SHOX [9]. Further, the binding signal with HESX1 [12] is 8.59 upbm affinity estimate (log intensity, higher = more binding, comparable within an allelic series); with PROP1 [13], 10.8 upbm affinity estimate (log intensity, higher = more binding, comparable within an allelic series); with HESX1 [14], 10.4 upbm affinity estimate (log intensity, higher = more binding, comparable within an allelic series); with MSX2 [16], 13.4 upbm affinity estimate (log intensity, higher = more binding, comparable within an allelic series); with HESX1 [17], 7.41 upbm affinity estimate (log intensity, higher = more binding, comparable within an allelic series); with PRRX1 [19], 13.2 upbm affinity estimate (log intensity, higher = more binding, comparable within an allelic series).
As for GGAGCGCA, the binding signal with HESX1 [1] is 6.3 upbm affinity estimate (log intensity, higher = more binding, comparable within an allelic series); with SHOX [2], 7.21 upbm affinity estimate (log intensity, higher = more binding, comparable within an allelic series); with HESX1 [6], 6.37 upbm affinity estimate (log intensity, higher = more binding, comparable within an allelic series); with SHOX [9], 7.1 upbm affinity estimate (log intensity, higher = more binding, comparable within an allelic series); with HESX1 [12], 6.4 upbm affinity estimate (log intensity, higher = more binding, comparable within an allelic series); in the assay with HESX1 [14], 6.31 upbm affinity estimate (log intensity, higher = more binding, comparable within an allelic series). The binding signal with HESX1 [17] is 6.34 upbm affinity estimate (log intensity, higher = more binding, comparable within an allelic series).
Turning to AATTAGCG, the binding signal in the assay with HESX1 [1] is 11.8 upbm affinity estimate (log intensity, higher = more binding, comparable within an allelic series); with SHOX [2], 12 upbm affinity estimate (log intensity, higher = more binding, comparable within an allelic series); with ALX4 [3] it was 13.9 upbm affinity estimate (log intensity, higher = more binding, comparable within an allelic series); in the assay with PRRX1 [4] it was 11 upbm affinity estimate (log intensity, higher = more binding, comparable within an allelic series); with ALX4 [5], 13.1 upbm affinity estimate (log intensity, higher = more binding, comparable within an allelic series); in the assay with HESX1 [6], 11.9 upbm affinity estimate (log intensity, higher = more binding, comparable within an allelic series). Further, the binding signal in the assay with MSX2 [7] was 12.4 upbm affinity estimate (log intensity, higher = more binding, comparable within an allelic series); in the assay with ALX1 [8], 11.7 upbm affinity estimate (log intensity, higher = more binding, comparable within an allelic series); in the assay with SHOX [9] it was 9.63 upbm affinity estimate (log intensity, higher = more binding, comparable within an allelic series); in the assay with ALX1 [10] it was 11.3 upbm affinity estimate (log intensity, higher = more binding, comparable within an allelic series); with PROP1 [11], 11.2 upbm affinity estimate (log intensity, higher = more binding, comparable within an allelic series); with HESX1 [12], 8.95 upbm affinity estimate (log intensity, higher = more binding, comparable within an allelic series). Besides, the binding signal in the assay with PROP1 [13] was 11.2 upbm affinity estimate (log intensity, higher = more binding, comparable within an allelic series); in the assay with ALX3 it was 10.4 upbm affinity estimate (log intensity, higher = more binding, comparable within an allelic series); with HESX1 [14], 10.6 upbm affinity estimate (log intensity, higher = more binding, comparable within an allelic series); in the assay with PROP1 [15], 7.48 upbm affinity estimate (log intensity, higher = more binding, comparable within an allelic series); with MSX2 [16] it was 13 upbm affinity estimate (log intensity, higher = more binding, comparable within an allelic series); in the assay with HESX1 [17] it was 7.68 upbm affinity estimate (log intensity, higher = more binding, comparable within an allelic series). The binding signal was 12.6 upbm affinity estimate (log intensity, higher = more binding, comparable within an allelic series) with ALX1 [18] and 13.3 upbm affinity estimate (log intensity, higher = more binding, comparable within an allelic series) with PRRX1 [19].
